Measurements as given in the supplement of paper PMC10849652.
Targets with a hit are over-represented here; the source holds about 7,900 in all. About 0.6% of all pairs of compound and target were hits.

How the values were obtained:
Assay in all cases: log2 fold change, soluble protein after heating vs DMSO (PISA); higher = thermal stabilisation; K562 cells, 10 uM, 30 min; active = over 0.2 and 3.5 SD of the protein, either way, in both replicates (recomputed)
[1] = compound: CC1=C(C=C(C=C1)NC(=O)C2=CC(=CC=C2)C(C)(C)C#N)NC3=CC4=C(C=C3)N=CN(C4=O)C
Procedure, shortened: (§1)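 K562 cells at 2×10^6 cells/mL were treated for 30 min with 10 μM compound, and aliquots were heated for 3 min over 48°C-58°C before pooling. Extraction used PBS with 0.5% NP-40 at 4°C, and soluble protein was the supernatant after 21,000xg for 90 min, measured by TMTpro 16plex LC-MS/MS with channel sums equalised. Thermal stability values, relative to control samples and from duplicates, are log2 fold changes.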

[2] = compound: CC1=C(C=C(C=C1)NC(=O)C2=CC(=CC=C2)N(C)C)NC(=O)C3=CC=C(C=C3)O
Procedure, shortened: as §1

[3] = compound: CC1=CC=C(C=C1)SC2=C3C=C(SC3=CN=C2)C(=O)N
Procedure, shortened: as §1

[4] = compound: CC1=NC(=CC=C1)C2=C(N=C(N2)C(C)(C)C)C3=CC4=NC=CN=C4C=C3
Procedure, shortened: as §1

Nexturastat A = compound: CCCCN(Cc1ccc(C(=O)NO)cc1)C(=O)Nc1ccccc1 [Nexturastat A]
Procedure, shortened: as §1

vemurafenib = compound: CCCS(=O)(=O)Nc1ccc(F)c(C(=O)c2c[nH]c3ncc(-c4ccc(Cl)cc4)cc23)c1F [vemurafenib]
Procedure, shortened: as §1

[5] = compound: CCCS(=O)(=O)Nc1ccc(F)c(C(=O)c2c[nH]c3ncc(Cl)cc23)c1F
Procedure, shortened: as §1

[6] = compound: CCCc1cc(C)[nH]c(=O)c1CNC(=O)c1cc(-c2ccnc(N3CCN(C)CC3)c2)cc2c1cnn2C(C)C
Procedure, shortened: as §1

givinostat = compound: CCN(CC)Cc1ccc2cc(COC(=O)Nc3ccc(C(=O)NO)cc3)ccc2c1 [givinostat]
Procedure, shortened: as §1

barasertib = compound: CCN(CCCOc1ccc2c(Nc3cc(CC(=O)Nc4cccc(F)c4)[nH]n3)ncnc2c1)CCOP(=O)(O)O [barasertib]
Procedure, shortened: as §1

[7] = compound: CC[C@@H]1C(=O)N(C)c2cnc(Nc3ccc(C(=O)NC4CCN(C)CC4)cc3OC)nc2N1C1CCCC1
Procedure, shortened: as §1

volasertib = compound: CC[C@@H]1C(=O)N(C)c2cnc(Nc3ccc(C(=O)N[C@H]4CC[C@H](N5CCN(CC6CC6)CC5)CC4)cc3OC)nc2N1C(C)C [volasertib]
Procedure, shortened: as §1

[8] = compound: CC[C@H](C)N1C=C(C2=C(C=C(C=C21)C3=CN=C(C=C3)N4CCNCC4)C(=O)NCC5=C(C=C(NC5=O)C)C)C
Procedure, shortened: as §1

epoxomicin = compound: CC[C@H](C)[C@@H](C(=O)N[C@@H]([C@@H](C)O)C(=O)N[C@@H](CC(C)C)C(=O)[C@]1(CO1)C)NC(=O)[C@H]([C@@H](C)CC)N(C)C(=O)C [epoxomicin]
Procedure, shortened: as §1

[9] = compound: CCn1c(C(=O)N(C2CC2)C2CC2)cc2c3c(ncn3C)c(Nc3cc(C)n(C)n3)nc21
Procedure, shortened: as §1

[10] = compound: CCn1cc(-c2ccnc3[nH]c(-c4cccc(CN(C)C)c4)cc23)c(-c2ccc(NC(=O)N(C)C)cc2)n1
Procedure, shortened: as §1

[11] = compound: CN(C)CC(=O)Nc1ccc2[nH]c(=O)c3ccccc3c2c1
Procedure, shortened: as §1

rosiglitazone = compound: CN(CCOC1=CC=C(C=C1)C[C@H]2C(=O)NC(=O)S2)C3=CC=CC=N3 (racemic) [rosiglitazone]
Procedure, shortened: as §1

[12] = compound: CN1C2=C(C3=C1C(=O)N(N=C3)CC4=CC(=CC=C4)N)SC(=C2)S(=O)C
Procedure, shortened: as §1

[13] = compound: CN1CCC(CNc2ccc3ncc(-c4cccc(OC(F)(F)F)c4)n3n2)CC1
Procedure, shortened: as §1

Measured: log2 fold change

RPS25 (UniProt P62851)
inactive: [1] 0.009 | [2] 0 | [3] -0.03 | [4] 0 | Nexturastat A 0.11 | vemurafenib -0.08 | [5] -0.102 | [6] 0.06 | givinostat 0.042 | barasertib -0.075 | [7] 0.063 | volasertib 0.338 | [8] 0.012 | epoxomicin -0.172 | [9] 0.034 | [10] 0.134 | [11] -0.03 | rosiglitazone -0.062 | [12] 0.122 | [13] 0.146

SLC19A1 (UniProt P41440)
UniProt P41440, sequence (P41440 whole entry, looked up): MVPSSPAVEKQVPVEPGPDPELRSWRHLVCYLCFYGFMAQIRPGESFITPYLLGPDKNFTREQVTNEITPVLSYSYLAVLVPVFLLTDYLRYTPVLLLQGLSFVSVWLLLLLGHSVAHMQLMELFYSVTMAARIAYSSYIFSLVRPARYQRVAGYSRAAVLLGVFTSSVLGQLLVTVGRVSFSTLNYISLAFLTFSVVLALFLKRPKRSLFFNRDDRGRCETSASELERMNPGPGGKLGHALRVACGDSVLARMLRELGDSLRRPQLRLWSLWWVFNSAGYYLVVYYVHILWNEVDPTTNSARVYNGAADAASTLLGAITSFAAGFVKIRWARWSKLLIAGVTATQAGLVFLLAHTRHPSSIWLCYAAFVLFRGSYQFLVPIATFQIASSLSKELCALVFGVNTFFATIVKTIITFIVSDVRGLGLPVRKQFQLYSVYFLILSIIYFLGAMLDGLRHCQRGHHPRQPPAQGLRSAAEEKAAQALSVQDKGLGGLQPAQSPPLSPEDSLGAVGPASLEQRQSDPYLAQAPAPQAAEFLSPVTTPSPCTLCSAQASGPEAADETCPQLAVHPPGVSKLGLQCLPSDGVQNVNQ
inactive: [1] 0.112 | [2] -0.054 | [3] -0.019 | [4] -0.023 | Nexturastat A -0.107 | vemurafenib 0.002 | [5] -0.031 | [6] -0.018 | givinostat 0.007 | barasertib -0.011 | [7] 0.08 | volasertib 0.078 | [8] -0.062 | epoxomicin 0.087 | [9] 0.019 | [10] -0.047 | [11] 0.003 | rosiglitazone 0.019 | [12] -0.109 | [13] 0.172

RAD51 (UniProt Q06609)
UniProt Q06609, sequence (Q06609 whole entry, looked up): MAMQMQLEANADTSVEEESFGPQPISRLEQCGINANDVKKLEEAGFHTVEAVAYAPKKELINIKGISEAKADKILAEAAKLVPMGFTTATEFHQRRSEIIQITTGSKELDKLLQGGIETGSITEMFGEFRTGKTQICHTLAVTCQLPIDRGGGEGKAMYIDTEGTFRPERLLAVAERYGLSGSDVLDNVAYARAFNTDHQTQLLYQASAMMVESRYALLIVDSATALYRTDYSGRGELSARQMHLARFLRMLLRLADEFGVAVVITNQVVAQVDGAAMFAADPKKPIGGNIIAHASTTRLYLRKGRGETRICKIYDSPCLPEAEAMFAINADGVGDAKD
inactive: [1] -0.012 | [2] -0.017 | [3] -0.042 | [4] -0.052 | Nexturastat A 0.001 | vemurafenib 0.02 | [5] -0.048 | [6] 0.032 | givinostat 0.179 | barasertib 0.016 | [7] 0.013 | volasertib 0.113 | [8] 0.026 | epoxomicin 0.157 | [9] -0.029 | [10] -0.011 | [11] -0.024 | rosiglitazone -0.016 | [12] -0.075 | [13] 0.051

RBM4 (UniProt Q9BWF3)
UniProt Q9BWF3, sequence (Q9BWF3 whole entry, looked up): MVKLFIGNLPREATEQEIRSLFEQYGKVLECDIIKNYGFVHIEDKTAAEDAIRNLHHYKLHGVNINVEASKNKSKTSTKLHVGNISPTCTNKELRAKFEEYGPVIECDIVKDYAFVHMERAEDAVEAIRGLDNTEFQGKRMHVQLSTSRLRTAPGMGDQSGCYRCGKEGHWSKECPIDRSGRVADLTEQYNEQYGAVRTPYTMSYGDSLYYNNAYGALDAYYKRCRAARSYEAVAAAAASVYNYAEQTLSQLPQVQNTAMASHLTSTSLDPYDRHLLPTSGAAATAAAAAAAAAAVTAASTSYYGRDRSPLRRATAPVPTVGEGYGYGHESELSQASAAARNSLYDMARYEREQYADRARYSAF
active: volasertib -0.3
inactive: [1] -0.041 | [2] -0.033 | [3] -0.061 | [4] -0.034 | Nexturastat A 0.081 | vemurafenib 0.01 | [5] 0.052 | [6] 0.003 | givinostat 0.071 | barasertib 0.018 | [7] -0.043 | [8] 0.057 | epoxomicin -0.018 | [9] -0.079 | [10] 0.059 | [11] -0.024 | rosiglitazone -0.034 | [12] 0.129 | [13] -0.091

RAB5C isoform 2 (UniProt P51148)
UniProt P51148, sequence (P51148 whole entry, looked up): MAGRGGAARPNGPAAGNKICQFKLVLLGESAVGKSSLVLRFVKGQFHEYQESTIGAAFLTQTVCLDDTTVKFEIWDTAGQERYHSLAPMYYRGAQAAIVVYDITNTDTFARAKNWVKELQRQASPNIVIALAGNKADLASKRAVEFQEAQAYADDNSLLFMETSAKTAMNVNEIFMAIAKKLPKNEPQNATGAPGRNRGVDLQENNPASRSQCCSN
inactive: [1] 0.069 | [2] -0.02 | [3] 0.02 | [4] 0.01 | Nexturastat A -0.029 | vemurafenib 0.015 | [5] 0.008 | [6] -0.017 | givinostat 0.006 | barasertib -0.031 | [7] 0.004 | volasertib 0.045 | [8] -0.024 | epoxomicin 0 | [9] 0.029 | [10] -0.002 | [11] 0 | rosiglitazone -0.011 | [12] -0.032 | [13] 0.018

RAC3 (UniProt P60763)
inactive: [1] 0.025 | [2] -0.021 | [3] 0.084 | [4] -0.004 | Nexturastat A -0.042 | vemurafenib 0.006 | [5] -0.006 | [6] -0.044 | givinostat -0.037 | barasertib -0.015 | [7] 0.039 | volasertib 0.075 | [8] -0.082 | epoxomicin -0.008 | [9] 0.051 | [10] -0.149 | [11] 0 | rosiglitazone 0 | [12] -0.095 | [13] 0.035

RNPS1 (UniProt Q15287)
UniProt Q15287, sequence (Q15287 whole entry, looked up): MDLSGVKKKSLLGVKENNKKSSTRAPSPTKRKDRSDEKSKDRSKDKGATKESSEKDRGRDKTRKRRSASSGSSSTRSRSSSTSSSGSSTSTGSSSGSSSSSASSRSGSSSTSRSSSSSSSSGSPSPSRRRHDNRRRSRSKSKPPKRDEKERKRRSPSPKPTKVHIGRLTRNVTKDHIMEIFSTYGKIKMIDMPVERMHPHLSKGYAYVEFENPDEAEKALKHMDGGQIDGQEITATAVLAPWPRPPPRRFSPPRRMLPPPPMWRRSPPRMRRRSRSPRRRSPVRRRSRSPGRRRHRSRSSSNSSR
inactive: [1] -0.043 | [2] 0.015 | [3] 0.017 | [4] 0.031 | Nexturastat A 0.245 | vemurafenib -0.001 | [5] -0.033 | [6] -0.024 | givinostat 0.071 | barasertib 0.015 | [7] 0.062 | volasertib -0.155 | [8] 0.049 | epoxomicin -0.126 | [9] -0.043 | [10] -0.008 | [11] 0.031 | rosiglitazone -0.08 | [12] 0.016 | [13] 0.006

RHOA (UniProt P61586)
UniProt P61586, sequence (P61586 whole entry, looked up): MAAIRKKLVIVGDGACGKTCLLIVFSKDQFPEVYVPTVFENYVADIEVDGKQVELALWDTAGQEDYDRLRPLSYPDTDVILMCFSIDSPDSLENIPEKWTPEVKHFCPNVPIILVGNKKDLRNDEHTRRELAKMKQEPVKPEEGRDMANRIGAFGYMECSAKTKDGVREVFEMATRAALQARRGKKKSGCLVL
inactive: [1] 0.015 | [2] -0.073 | [3] 0.047 | [4] 0.061 | Nexturastat A 0.039 | vemurafenib -0.042 | [5] 0.074 | [6] 0.145 | givinostat -0.032 | barasertib 0.026 | [7] -0.098 | volasertib 0.134 | [8] 0.065 | epoxomicin 0.049 | [9] 0.024 | [10] 0.071 | [11] -0.025 | rosiglitazone -0.057 | [12] -0.037 | [13] 0.01
